Shown are actives, neighbours in structure and some others; about 2.5% of the full set was active somewhere.
MEKK3 PB1 HTS: modulators (inhibitors or enhancers) of MEK5 binding to human MEKK3 PB1 domain | bead-based flow cytometry, Alexa488-MEK5 binding to MEKK3; actives lie on both sides; 0 = blocked by unlabeled MEK5, 100 = vehicle | binding response (% of control), % at 10 µM | 290,000 compounds, 1.4% hits | AID 1529;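 active = binding response more than 3 SD above or below the average of its plate-row segment, actives on both sides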;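 also: Alexa488 bead fluorescence after subtracting the streptavidin-only scavenger bead signal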
Target sequence (Q99759 whole entry, looked up, the tested form may be a part): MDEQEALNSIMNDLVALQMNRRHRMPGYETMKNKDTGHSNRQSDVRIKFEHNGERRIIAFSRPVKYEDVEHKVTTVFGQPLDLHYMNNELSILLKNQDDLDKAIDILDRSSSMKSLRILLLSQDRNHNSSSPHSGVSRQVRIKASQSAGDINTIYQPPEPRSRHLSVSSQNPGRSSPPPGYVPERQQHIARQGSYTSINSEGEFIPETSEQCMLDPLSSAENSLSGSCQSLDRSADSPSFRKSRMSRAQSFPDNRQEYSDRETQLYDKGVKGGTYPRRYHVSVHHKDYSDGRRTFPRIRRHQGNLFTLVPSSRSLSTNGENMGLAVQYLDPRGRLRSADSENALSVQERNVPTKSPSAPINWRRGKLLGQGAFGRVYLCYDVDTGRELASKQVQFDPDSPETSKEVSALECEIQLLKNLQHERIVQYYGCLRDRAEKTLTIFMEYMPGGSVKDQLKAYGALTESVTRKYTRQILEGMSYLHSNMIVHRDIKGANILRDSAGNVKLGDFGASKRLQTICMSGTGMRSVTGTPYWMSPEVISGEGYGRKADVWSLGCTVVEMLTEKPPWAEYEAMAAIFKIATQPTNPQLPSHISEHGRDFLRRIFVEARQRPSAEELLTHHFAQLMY
UBC13 inh: human UBC13 polyubiquitination inhibition. UBC13 polyubiquitin chain formation, TR-FRET. inhibition, % at 20 µM. AID 485273. P61088. 330,000 compounds, 0.47% hits; in the data active = inhibition above about 45%, passing the limit was not always enough
MEKK2mut PB1 HTS: signal of MEK5 binding to mutant human MEKK2 PB1 domain | 290,000 compounds, 0.35% hits | percent response, % at 10 µM | AID 1530 | bead flow cytometry, Alexa488-MEK5 binding to MEKK2 mutant; in the data active = percent response above about 24%, passing the limit was not always enough
Rce1 inhib: blocks yeast Ras-converting enzyme; yeast membranes, quenched prenylated peptide cleavage fluorescence; calls only; Q03530; 290,000 compounds, 0.27% hits;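 active = fall in fluorescence gain of 50% or more versus controls, with final raw signal at or below 3038400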;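 also: plate controls were neutral control wells for no effect and wells lacking membranes for full effect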
MEKK2wt PB1 HTS: raises or lowers MEK5 binding to wildtype human MEKK2 PB1 domain; Q9Y2U5; bead flow cytometry, Alexa488-MEK5 binding to MEKK2 WT; actives lie on both sides; binding response (% of control), % at 10 µM; 290,000 compounds, 1.1% hits; AID 1531; in the data active = binding response below about 67% or above about 130%
Active calls of the source: *; i = inactive; . = not tested or not shown; + = active, no number; [ ] = another dose, or the depositor's remark.

SMILES | MEKK3 PB1 HTS | UBC13 inh | MEKK2mut PB1 HTS | Rce1 inhib | MEKK2wt PB1 HTS
CSc1cccc(CN2CCN(CCc3ccccc3)C(CCO)C2)c1 (configuration not stated) | 99 | 6 | -2 | i | 98
O=C(CC1SC(N2CCCC2)=NC1=O)Nc1ccc(C(=O)N2CCN(c3cccc(Cl)c3)CC2)cc1 (configuration not stated) | . | 9 | . | i | .
O=C(N/N=C/c1ccc(OC(=O)c2ccc(Br)cc2)cc1)c1ccncc1 | 66*[inhibitor] | 2 | -41 | i | 61*[inhibitor]
COC(=O)c1c(O)cc(C(C)(C)C)n(-c2ccc(F)cc2)c1=O | 93 | -12 | -4 | i | 94
CCS(=O)(=O)c1ccc(O)c(NC(=O)COc2ccc(OC)cc2)c1 | 90 | 4 | -2 | i | 96
CC1(C)Cc2c(sc(NC(=O)c3ccc(C(=O)c4ccccc4)cc3)c2C(N)=O)C(C)(C)N1 | 106 | 35 | 22 | i | 150*
CC(=O)c1ccc(-c2ccc(C(=O)N3CCC(C(N)=O)CC3)o2)cc1 | . | 8 | . | + | .
CC(=O)Nc1ccc(Cl)cc1C1COC(=O)C1=N (configuration not stated) | 94 | -16 | -4 | + | 97
Cc1ccc(-n2nnnc2SCC(=O)NC2CCCc3ccccc32)c(C)c1 (configuration not stated) | 100 | 9 | 0 | i | 97
Cc1cc(C)c2sc(N(CCN(C)C)C(=O)c3c(F)cccc3F)nc2c1 | 99 | 6 | -1 | i | 106
COc1ccc(OC)c(/C=N/c2oc(-c3ccco3)c(-c3ccco3)c2C#N)c1 | 92 | -4 | -11 | + | 77
COc1ccc(C2=NN(CCC(=O)NCc3cccs3)C(=O)CC2)cc1 | 94 | 13 | -13 | i | 92
COc1ccc(CN2C(=NC(=O)C3CCCO3)SC3CS(=O)(=O)CC32)cc1OC (configuration not stated) | 103 | -4 | 4 | i | 101
CCn1cc(CN2CCCC(C(=O)Nc3cccc(-c4cc5ccccc5[nH]4)c3)C2)cn1 (configuration not stated) | 103 | 26 | 22 | i | 147*
COC(=O)c1cnn2c3c(c(C)nc12)CCCC3 | 79 | 23 | -13 | + | 89
Cc1c(C(=O)O)cccc1-c1ccc(/C=C2/NC(=O)N(c3ccccc3)C2=O)o1 | 99 | -6 | 2 | i | -10*
O=C(CCC(=O)Nc1ccccc1Cl)NNC(=O)Nc1cccc([N+](=O)[O-])c1 | 94 | 1 | -6 | i | 91
CN(C)CCCN(C(=O)c1ccc(C(=O)c2ccccc2)cc1)c1nc2c(F)cccc2s1 | 108 | 24 | 13 | i | 143*
Cc1cc(=O)n2c3ccccc3n(CC(O)CN3CCC(C)CC3)c2c1C#N (configuration not stated) | 135* | . | 0 | i | 105
O=c1cc(C(F)(F)F)[nH]c2c(OC(F)(F)F)cccc12 | 96 | 10 | -5 | i | 100
CN(C)CCCN1C(=O)c2cccc3cccc(c23)C1=O | 103 | -15 | 16 | + | 108
Cc1ccc(S(=O)(=O)N(C)C)cc1NC(=O)c1cc(C(C)(C)C)nn1Cc1ccccc1 | 98 | -6 | -3 | i | 92
Cc1ccc(SCc2c(C(=O)N/N=C/c3ccccc3)nnn2-c2nonc2N)cc1 | 111 | 3 | 10 | + | 103
Cc1c(CCC(=O)NCCCCCC(=O)O)c(=O)oc2c(C)c3oc4c(c3cc12)CCCC4 | 103 | 7 | 0 | i | 103
CC(C)C(=O)N1CCN(c2nc(-c3ccccc3)c3c(c2C#N)CCCC3)CC1 | 101 | 10 | -2 | + | 94
SMILES | MEKK3 PB1 HTS | UBC13 inh | MEKK2mut PB1 HTS | Rce1 inhib | MEKK2wt PB1 HTS
COc1ccccc1NC(=O)CN(c1ccc(C23CC4CC(CC(C4)C2)C3)cc1)S(C)(=O)=O | 105 | 4 | 6 | + | 109
COc1ccc(CC2(C)OC(c3ccc([N+](=O)[O-])cc3)=NN2C(C)=O)cc1 (configuration not stated) | 92 | -3 | -15 | i | 87
C=C(C(=O)Oc1ccccc1C(C)(C)C)c1ccccc1 | . | 8 | . | . | .
COc1cccc(-c2cccc(NC(=O)C3CCN(Cc4cnn(C)c4)CC3)c2)c1 | 98 | 3 | 8 | i | 105
O=S(=O)(c1ccc(-c2csc(Nc3ccc(Br)cc3)n2)cc1)N1CCCC1 | 106 | -8 | 7 | i | -4.0*
COC(=O)c1cccc(Nc2nc(-c3cccnc3)nc3ccccc23)c1 | 80 | 27 | -17 | i | 86

Bioassay records deposited in PubChem by several laboratories.
